Assay outcomes: PubChem BioAssay, several laboratories
Rows were chosen to be rich in hits. Some 6.6% of all compounds tested hit in one or more screens of this group.
Gli-Sufu antag: blocks Gli-Sufu signaling in a luciferase reporter. inhibition, % at 5 µM. Sufu-KO-LIGHT fibroblasts, Gli luciferase reporter luminescence. AID 588413. 340,000 tested, 0.74% active;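 active means inhibition above about 55%, limit read from the data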;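 further: 0% = DMSO-treated cells and 100% = wells with medium but no cells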
Beta apoptosis: blocks beta cell apoptosis. INS-1E cytokine-induced death, ATP luminescence, 48 h; percent of positive-control rescue, neutral wells zero. 300,000 tested, 0.8% active. protection from apoptosis, % (concentration not given with the values);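 active means Every replicate reaches about 75%, or at least half do and their mean reaches it too, limit read from the data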;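 further: 0% = cytokine-treated negative control wells and 100% = positive control rescue; higher means more ATP so stronger rescue from cytokine killing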
CSC inhib: cancer stem cell inhibition; cancer stem cell-like cells viability, luminescence; inhibition, % at 7.5 µM; 300,000 tested, 1.1% active; AID 2717; in the data active means inhibition above about 75%; tested in HMLE shEcad cells
MPTP inh: inhibitors of mitochondrial permeability transition pore; 360,000 tested, 1.4% active; inhibition, % at 10 µM; AID 602449; isolated mouse mitochondria, Ca2+ swelling absorbance, 30 min;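 active means inhibition of 50% or more, scaled per plate between neutral and stimulator controls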;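 further: 0% = DMSO wells given calcium and 100% = 1 mM EGTA wells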
NR3A LBD binder: modulators (binders) of human NR3A ligand-binding domain. NR3A LBD differential scanning fluorimetry, Tm shift; 0% = protein alone, 100% = glycine-bound protein. Tm shift relative to glycine control, % at 25 µM. 340,000 tested, 2.5% active. AID 1259313;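 active means melting temperature shift of at least 10% of the positive control shift, at one fixed dose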
Mdm2-MdmX inh: inhibitors of human Mdm2/MdmX interaction. 330,000 tested, 3% active. AID 485346. O15151+Q00987. SaOS-2 split-luciferase Mdm2/MdmX complementation, luminescence. inhibition, % at 8 µM;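 active means inhibition of at least 50% at 8 µM in the primary screen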
Mdm2 MdmX conf: human Mdm2/MdmX binding inhibition, confirmed; AID 489028; shares compounds with Mdm2-MdmX inh; 10,000 tested, 55% active; inhibition, % at 8 µM; luminescent assay; in the data active means inhibition above about 40%
FLuc counter: inhibits full-length luciferase, flagging false Mdm2/MdmX hits | inhibition, % at 8 µM | shares compounds with Mdm2-MdmX inh | 6,200 tested, 77% active | SaOS-2 full-length luciferase counterscreen, luminescence;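 active means mean inhibition at 8 µM reaching about 37%, which flags the compound as non-specific, limit read from the data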;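 further: p53-null SaOS-2 cells with luciferase driven by a doxycycline-inducible promoter; compound on cells about two nights before reading with doxycycline added after day one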
Active calls of the source: *; · = no result shown.

SMILES | Gli-Sufu antag | Beta apoptosis | CSC inhib | MPTP inh | NR3A LBD binder | Mdm2-MdmX inh | Mdm2 MdmX conf | others
O=C(O)CSc1nc2ccccc2o1 | 5 | -9 | -17 | 0 | 0 | -1 | ·
COc1ccc(OC)c(S(=O)(=O)Nc2ccc(-c3ccc4nnc(C)n4n3)cc2)c1 | 3 | -1 | 29 | -1 | 3 | 51* | 61* | FLuc counter=65*
CCOC(=O)c1ccc(NC(=O)c2ccc(OC(C)C)c(OC)c2)cc1 | -20 | 0 | -23 | 1 | 0 | 8 | ·
CCOc1ccc(OCc2ccc(C(=O)N3N=C(C(F)F)CC3(O)C(F)F)o2)cc1 (centres undefined) | -16 | 4 | -10 | -1 | -9 | 4 | ·
CC(C)(C)NC(=O)C(c1ccncc1)N(Cc1cccs1)C(=O)Cn1nnc(-c2ccc(F)cc2)n1 (centres undefined) | 6 | 25 | -5 | 0 | -3 | 53* | 43* | FLuc counter=55*
N=C(N=C(N)N)N1CCc2ccccc21 | 27 | -9 | · | 0 | 1 | -16 | ·
CCN(CC)S(=O)(=O)c1ccc(C)c(NC(=O)CNc2cccc(S(=O)(=O)N3CCCC3)c2)c1 | 36 | · | -6 | 1 | 1 | -5 | ·
COCCN(C(=O)Cn1c(C(F)(F)F)nc2ccccc21)c1c(N)n(Cc2ccccc2)c(=O)[nH]c1=O | -2 | -10 | -12 | 1 | 2 | 13 | ·
CNC(=O)c1ccc(-c2sc3nc(N4CCOCC4)c4c(c3c2N)CC(C)(C)OC4)o1 | 18 | 16 | -4 | -3 | -4 | 61* | -8
O=C1N=C2SCCN2/C1=C\c1ccc(Cl)cc1 | 2 | -5 | -6 | 0 | 2 | 52* | 5
COc1ccc(OC)c2sc(N(CCN(C)C)C(=O)/C=C/c3cccs3)nc12 | 7 | 30 | 18 | 0 | -1 | 97* | 100* | FLuc counter=0
Cc1cc(C)cc(NC(=O)c2cnn(-c3ccccc3)c2C2CCNCC2)c1 | 4 | -7 | -3 | -2 | -2 | 3 | ·
CC(Sc1nc2ccc(Br)cc2[nH]1)C(=O)O (centres undefined) | -2 | -7 | -3 | -1 | 0 | 9 | ·
CCOC(=O)c1sc(NC(=O)CN2C(=O)c3cccc4cccc(c34)C2=O)nc1C | 4 | -5 | 7 | 0 | -1 | 73* | 13
CCOC(=O)CSC1=C(C#N)C(c2ccc(C)s2)CC(=O)N1 (centres undefined) | 48 | · | · | 1 | 1 | 61* | 62* | FLuc counter=67*
COc1ccc(C2CC(c3c(-c4ccccc4)c4cc(Cl)ccc4[nH]c3=O)=NN2C(=O)CCC(=O)O)cc1 (centres undefined) | 0 | -7 | 2 | -1 | -5 | 2 | ·
CC(NC(=O)CN1CCOCC1)c1ccccc1 (centres undefined) | 3 | -2 | -13 | 2 | -1 | 3 | ·
CC[C@H](C)[C@@H]1NC(=O)[C@H]([C@@H](C)CC)NC(=O)[C@@H](CC(C)C)NC(=O)[C@H](Cc2ccccc2)NC(=O)[C@H](Cc2ccccc2)NC(=O)[C@@H]2CCCN2C(=O)[C@@H]2CCCN2C(=O)[C@H](C(C)C)NC(=O)[C@H](CC(C)C)NC1=O | -8 | 5 | · | 1 | -3 | 52* | 12
CCCC(=O)NC(c1ccc(OC)cc1)c1c(O)ccc2ccccc12 (centres undefined) | -14 | 1 | 50 | 0 | -14 | 50* | 39 | FLuc counter=61*
O=c1cc(CSc2ccc(Cl)cc2)nc(-c2ccccn2)[nH]1 | 40 | 80* | 94* | -2 | 8 | 89* | 78* | FLuc counter=31
O=S(=O)(NCc1csc(-c2cccnc2)n1)c1cccs1 | -2 | -1 | -9 | 1 | -1 | 1 | ·
OC1(C#Cc2c(-c3ccsc3)oc3ccc(N4CCOCC4)cc23)CCCCC1 | -4 | · | 4 | -1 | -13 | 24 | ·
COc1ccc(NC(=O)c2nc[nH]c2C(=O)Nc2ccccc2C)cc1 | 3 | -8 | 62 | -7 | -8 | 58* | 54* | FLuc counter=48*
CSCCC(NC(=O)OCc1ccccc1)NC(=O)OCc1ccccc1 | · | · | · | 1 | · | · | ·
N/C(=N\OC(=O)c1cccc2ccccc12)c1ccc(Br)cc1 | -13 | 12 | -3 | 6 | 26* | 98* | 80* | FLuc counter=94*
SMILES | Gli-Sufu antag | Beta apoptosis | CSC inhib | MPTP inh | NR3A LBD binder | Mdm2-MdmX inh | Mdm2 MdmX conf | others
COc1ccc(OC)c(-n2nnnc2SCC(=O)Nc2ccc3c(c2)OCCO3)c1 | 4 | 1 | -3 | 1 | 2 | 82* | 1
Cc1nnc(NC(=O)CCN2C(=O)C3CC=CCC3C2=O)s1 (centres undefined) | · | · | · | -1 | · | · | ·
COc1ccc(-c2cc3c(=O)n(CC(=O)Nc4ccc(Cl)cc4)nc(C)n3n2)cc1 | -18 | 6 | -7 | -2 | -1 | 67* | 43* | FLuc counter=67*
S=c1[nH]c2ccc3ccccc3c2[nH]1 | 0 | -2 | 1 | 0 | -1 | 0 | ·
O=c1cnnc(N/N=C/c2ccccn2)[nH]1 | 74* | 106* | 120* | 0 | -3 | 82* | 88* | FLuc counter=53*
CCCCc1c(-c2ccccc2)ncn1CCc1ccccc1OC | · | · | · | 4 | · | · | ·
Cc1cc(C)cc(NC(=O)C2CCN(S(=O)(=O)c3ccc4[nH]c(=O)ccc4c3)CC2)c1 | 21 | 8 | · | -3 | -9 | 25 | ·
N#C/C(=C\c1cn(CCOc2ccccc2F)c2ccccc12)C(=O)NCc1cccs1 | -7 | -1 | 12 | 1 | -4 | 54* | 21
CC[C@@H](C)[C@H](NC(=O)OC(C)(C)C)c1nnc(S(=O)(=O)Cc2cc(C)ccc2C)o1 | 1 | -1 | 66 | 27 | 2 | 82* | 66* | FLuc counter=3
CCCOc1ccc(-c2cn3ccccc3n2)cc1 | -92 | 22 | 6 | 1 | -15 | -94 | ·
O=C(CNC(=O)c1ccccc1O)N/N=C/c1cc(Br)ccc1OC(=O)/C=C/c1ccco1 | -1 | 89* | -2 | · | 13* | 51* | 70* | FLuc counter=41*
CCc1ccc2c(c1)NC(=O)C2(C)Cc1ccc(F)cc1 (centres undefined) | · | · | · | 1 | · | · | ·
Cc1ccc(C)c(CN2CCC(CNC(=O)Nc3cccc(Cl)c3C)CC2)c1 | -29 | 7 | -4 | -1 | 4 | 41 | ·
COc1ccc(CN2CCn3nc(C(=O)NC4CC4)cc3C2=O)cc1 | -9 | -6 | 0 | 0 | -1 | 5 | ·
CCOC(=O)COC(=O)c1ccc(Oc2cc(C)nc(SC)n2)cc1 | 4 | -1 | · | 0 | -2 | 8 | ·
COc1cc(/C=C2\SC(N3CCC(C)CC3)=NC2=O)ccc1O | -4 | 7 | 13 | 0 | -2 | 48 | ·
Cc1ccc(F)cc1C(=O)N1CCCCC1c1cc(C(=O)Nc2ccc(F)c(Cl)c2)no1 (centres undefined) | · | · | · | 0 | · | · | ·
Cc1ccc(S(=O)(=O)N2C[C@@H]3[C@H]4CC[C@H](C4)[C@@H]3[C@@H](C)[C@@H]2c2cccn2Cc2ccccc2)cc1 | 40 | · | · | 0 | -3 | 0 | ·
